Laboratory results reported in PubChem BioAssay (NCATS).
Results filed as inconclusive are left out. Active and inactive are the calls of the source. Calls come from the whole dose curve; as a rule, active = well fitted curve in the direction sought with a large enough effect; inconclusive = small, poorly fitted or top-dose-only effect, or another doubt; inactive = no such curve, though single readings can be large; an effect the other way counts as inactive or inconclusive.

What was measured:
[1] = target: Rap guanine nucleotide exchange factor 3 (Homo sapiens) (UniProt O95398); assay: Confirmatory qHTS for antagonist of cAMP-regulated guanine nucleotide exchange factor 3 (EPAC1) (AID 1645880); note: nearly all actives have a fitted effect of over 55% in size; note: potency is the fitted concentration of half-maximal effect
Rap guanine nucleotide exchange factor 3 (Homo sapiens), sequence (O95398 whole entry, looked up): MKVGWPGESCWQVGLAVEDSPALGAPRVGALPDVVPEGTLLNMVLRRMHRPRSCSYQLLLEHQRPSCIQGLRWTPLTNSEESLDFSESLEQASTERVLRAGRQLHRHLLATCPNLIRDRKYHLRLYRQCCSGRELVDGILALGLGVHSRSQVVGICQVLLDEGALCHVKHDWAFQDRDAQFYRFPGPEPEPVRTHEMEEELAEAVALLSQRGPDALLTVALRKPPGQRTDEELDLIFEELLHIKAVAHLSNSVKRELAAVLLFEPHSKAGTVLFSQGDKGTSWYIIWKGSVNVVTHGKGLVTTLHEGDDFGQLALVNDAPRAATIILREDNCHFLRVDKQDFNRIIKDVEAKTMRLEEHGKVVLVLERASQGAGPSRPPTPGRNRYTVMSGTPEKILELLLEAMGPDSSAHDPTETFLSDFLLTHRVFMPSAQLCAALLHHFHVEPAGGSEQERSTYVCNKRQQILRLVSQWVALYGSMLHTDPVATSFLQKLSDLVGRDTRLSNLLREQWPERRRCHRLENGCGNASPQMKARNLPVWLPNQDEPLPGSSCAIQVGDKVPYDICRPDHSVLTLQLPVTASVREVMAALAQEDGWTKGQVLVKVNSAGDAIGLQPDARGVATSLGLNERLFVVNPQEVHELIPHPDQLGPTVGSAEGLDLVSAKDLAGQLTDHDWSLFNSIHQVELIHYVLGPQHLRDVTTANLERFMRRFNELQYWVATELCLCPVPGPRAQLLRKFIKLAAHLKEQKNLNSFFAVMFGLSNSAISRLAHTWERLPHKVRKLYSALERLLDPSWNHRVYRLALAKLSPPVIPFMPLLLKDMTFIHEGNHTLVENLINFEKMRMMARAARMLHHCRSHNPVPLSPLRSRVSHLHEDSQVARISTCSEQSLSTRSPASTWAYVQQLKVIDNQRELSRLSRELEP
In short: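 Released BODIPY-GDP fluoresces less than Rap1-bound BODIPY-GDP; the signal is followed at 480/540 nm at 5-min intervals over 30 min, after 5 min at room temperature. Reactions contain 100 nM EPAC1, 250 nM RAP1B-BODIPY-GDP and 50 uM GDP; results are normalized to ATA and DMSO.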

[2] = target: Rap guanine nucleotide exchange factor 3 (Homo sapiens) (UniProt O95398); assay: Confirmatory qHTS for agonist of cAMP-regulated guanine nucleotide exchange factor 3 (EPAC1) (AID 1645881);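 note: EPAC1 catalysed release of BODIPY-GDP from Rap1B seen as fluorescence loss; 100% = effect of cAMP agonist control; nearly all actives have a fitted effect of over 75% in size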
[3] = target: Rap guanine nucleotide exchange factor 4 (Homo sapiens) (UniProt Q8WZA2); assay: Confirmatory qHTS for agonist of cAMP-regulated guanine nucleotide exchange factor 4 (EPAC2) (AID 1645884);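 note: nucleotide exchange releases bodipy-GDP from Rap1 and this lowers its fluorescence; % is set by controls: 0 for no effect and ±100 for the full control effect; nearly all actives have a fitted effect of over 65% in size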
Rap guanine nucleotide exchange factor 4 (Homo sapiens), sequence (Q8WZA2 whole entry, looked up): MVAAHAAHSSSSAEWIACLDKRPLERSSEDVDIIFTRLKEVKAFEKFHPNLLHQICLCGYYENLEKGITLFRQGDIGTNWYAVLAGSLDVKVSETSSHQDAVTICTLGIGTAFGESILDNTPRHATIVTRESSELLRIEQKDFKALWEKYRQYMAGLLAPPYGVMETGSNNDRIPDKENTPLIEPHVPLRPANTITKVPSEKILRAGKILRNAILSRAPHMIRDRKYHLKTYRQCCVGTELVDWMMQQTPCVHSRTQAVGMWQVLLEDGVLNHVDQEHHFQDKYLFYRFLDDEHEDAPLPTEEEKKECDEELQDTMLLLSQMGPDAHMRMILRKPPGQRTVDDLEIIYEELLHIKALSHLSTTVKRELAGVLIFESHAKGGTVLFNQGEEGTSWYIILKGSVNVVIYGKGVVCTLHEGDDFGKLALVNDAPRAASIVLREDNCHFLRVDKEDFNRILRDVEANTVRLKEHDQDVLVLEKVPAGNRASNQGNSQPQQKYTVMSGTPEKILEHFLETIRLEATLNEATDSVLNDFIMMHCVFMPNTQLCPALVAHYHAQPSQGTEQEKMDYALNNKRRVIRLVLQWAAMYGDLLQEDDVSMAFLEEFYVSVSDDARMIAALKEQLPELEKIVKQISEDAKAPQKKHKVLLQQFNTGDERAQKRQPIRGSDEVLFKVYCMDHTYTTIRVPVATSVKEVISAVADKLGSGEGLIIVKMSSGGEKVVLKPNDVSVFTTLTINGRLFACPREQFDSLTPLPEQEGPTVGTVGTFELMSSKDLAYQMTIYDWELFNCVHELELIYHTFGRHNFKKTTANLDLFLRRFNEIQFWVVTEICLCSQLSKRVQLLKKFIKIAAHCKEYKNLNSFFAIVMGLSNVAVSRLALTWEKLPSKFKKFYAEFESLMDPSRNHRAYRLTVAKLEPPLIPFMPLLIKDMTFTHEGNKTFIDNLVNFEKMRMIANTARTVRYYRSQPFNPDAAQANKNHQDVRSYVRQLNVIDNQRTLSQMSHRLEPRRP

[4] = target: Rap guanine nucleotide exchange factor 4 (Homo sapiens) (UniProt Q8WZA2); assay: Confirmatory qHTS for antagonist of cAMP-regulated guanine nucleotide exchange factor 4 (EPAC2) (AID 1645885); note: nearly all actives have a fitted effect of over 25% in size; note: potency is the fitted concentration of half-maximal effect; for activity change, negative = inhibition: % is set by controls: 0 for no effect and ±100 for the full control effect
[5] = target: Rap guanine nucleotide exchange factor 3 (Homo sapiens) (UniProt O95398); assay: Counterscreen qHTS for antagonist of cAMP-regulated guanine nucleotide exchange factor 3 (EPAC1) (AID 1645888); note: % of control where 0% means no effect
In short: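 Rap1B-BODIPY-GDP 250 nM + GDP 50 uM; cpds 7-pt, final 9.74 nM–152 uM (activator mode) or from 7.32 nM upwards (inhibitor mode); RT; FI 480/540 nm at 5 and 30 min, then ± cAMP, reread.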

COC(=O)c1ccc2nc(-c3ccc(C)cc3)c(Cc3ccc(C)cc3)n2c1
inactive: Potency [1] | Potency [2] | Potency [3] | Potency [5]
active: Potency [4] 37.9 µM

COc1cc(Nc2cc(C)nc3ncnn23)cc(OC)c1
inactive: Potency [1] | Potency [2] | Potency [3] | Potency [4] | Potency [5]

Cc1nc2sc(C(c3cccs3)N3CCN(c4ccccc4)CC3)c(O)n2n1 (stereo not given)
inactive: Potency [1] | Potency [2] | Potency [3] | Potency [4] | Potency [5]

CC(C)(C)c1ccc(OCCC(=O)OCC(=O)Nc2ccc(N3CCOCC3)cc2)cc1
inactive: Potency [1] | Potency [2] | Potency [3] | Potency [4] | Potency [5]

COC(=O)C1=CN(c2ccc(F)cc2)C(N)=C(C#N)C1c1cccc(OC)c1OC (stereo not given)
inactive: Potency [1] | Potency [2] | activation [3] 4.9% [at 17.1 µM, percent relative to cAMP agonist control] | Potency [4] | activity change, negative = inhibition [5] -6.52% [at 30.8 µM]

COCC(=O)Oc1c(Sc2ccc(C)cc2)c(C)nn1C(C)(C)C
inactive: Potency [1] | Potency [2] | Potency [3] | Potency [4] | Potency [5]

Cc1ccc2c(c1)C(c1ccccc1)CC(=O)O2 (stereo not given)
active: Potency [4] 37.9 µM
inactive: Potency [1] | Potency [2] | Potency [3] | Potency [5]

Clc1ccccc1Cn1c(-c2cccs2)nc2ccccc21
inactive: Potency [1] | Potency [2] | Potency [3] | Potency [4] | Potency [5]

CCOc1cccc(C(=O)N(Cc2ccc(F)cc2)Cc2ccco2)c1
inactive: Potency [1] | Potency [2] | Potency [3] | Potency [4] | Potency [5]

O=S(c1ccc2ccccc2c1)c1cnns1 (stereo not given)
inactive: Potency [1] | Potency [2] | Potency [3] | Potency [4] | Potency [5]

Cc1nn(-c2ccccc2)c(N2CCCC2)c1/C=C1\N=C(c2ccc(OC(C)C)cc2)OC1=O
inactive: Potency [1] | Potency [2] | Potency [3] | Potency [4] | Potency [5]

NNc1nc2c(Cl)cccc2s1
inactive: Potency [1] | Potency [2] | Potency [3] | Potency [5]
active: Potency [4] 95.3 µM

CCOC(=O)c1cc2c(=O)n3ccccc3nc2n(Cc2ccco2)c1=NC(=O)c1ccc(Br)cc1
inactive: Potency [2] | Potency [3] | outcome [4] inactive [at 12.7 µM] | Potency [5]
active: Potency [1] 75.7 µM

CCn1c(CSc2nc3ccccc3s2)nnc1SCC(=O)c1ccc(O)c(O)c1
inactive: Potency [1] | Potency [2] | Potency [3] | Potency [4] | Potency [5]

O=C(O)c1[nH]c2ccccc2c1C(c1cc(Cl)cc([N+](=O)[O-])c1O)c1c(C(=O)O)[nH]c2ccccc12
active: Potency [1] 37.9 µM
inactive: Potency [2] | Potency [3] | Potency [4] | Potency [5]

O=C(NCc1ccco1)c1c[nH]c2ccc(S(=O)(=O)N3CCOCC3)cc2c1=O
inactive: Potency [1] | Potency [2] | activation [3] 7.59% [at 17.1 µM, percent relative to cAMP agonist control] | Potency [4] | activity change, negative = inhibition [5] 1.66% [at 30.8 µM]

O=C(Nc1ccccc1N1CCOCC1)c1cccc2c(Br)cccc12
inactive: Potency [1] | Potency [2] | Potency [3] | Potency [4] | Potency [5]

Cc1cc(NC(=O)CSc2sc3c(O)cc(=O)[nH]c3c2C#N)ccc1Br
active: Potency [1] 42.6 µM
inactive: Potency [2] | Potency [3] | Potency [4] | Potency [5]

O=C(CSc1nnc(SCc2ccccc2)s1)N/N=C/C=C/c1ccco1
inactive: Potency [2] | activation [3] 3.41% [at 17.1 µM, percent relative to cAMP agonist control] | Potency [4] | activity change, negative = inhibition [5] -6.93% [at 30.8 µM]
active: Potency [1] 12.6 µM

Cc1ccc(C)c(COC(=O)c2cc(S(=O)(=O)N3CCCCC3)ccc2N2CCOCC2)c1
inactive: Potency [1] | Potency [2] | Potency [3] | Potency [4] | Potency [5]

C#CCOCCOCCOCCNc1nc(N2CCN(C(=O)[C@H](Cc3cc4ccccc4[nH]3)n3cc([C@@H](N)Cc4ccc(O)cc4)nn3)CC2)nc(N2CCN(C(=O)[C@H](Cc3cc4ccccc4[nH]3)n3cc([C@@H](N)CC(C)C)nn3)CC2)n1
inactive: Potency [2] | activation [3] -1.86% [at 17.1 µM, percent relative to cAMP agonist control] | Potency [4] | activity change, negative = inhibition [5] -28.3% [at 30.8 µM]
active: Potency [1] 44.7 µM

CN1OC[C@@H]2CN(S(=O)(=O)c3cc(Cl)cc(Cl)c3)[C@H](c3ccc(-c4ccc(C#N)cc4)cc3)C[C@@H]21
inactive: Potency [1] | Potency [2] | Potency [3] | Potency [4] | Potency [5]

COc1cc(C=NNc2ccc(S(=O)(=O)Nc3ccccc3C(=O)O)cc2[N+](=O)[O-])ccc1O
inactive: Potency [2] | activation [3] -6.92% [at 17.1 µM, percent relative to cAMP agonist control] | Potency [4] | activity change, negative = inhibition [5] -11.1% [at 30.8 µM]
active: Potency [1] 20 µM

CCc1ccccc1NC(=O)c1cc2sc(Cl)cc2n1CC
inactive: Potency [1] | Potency [2] | Potency [3] | Potency [4] | Potency [5]

CCOC(=O)C1=C(CSc2nc3ccccc3s2)NC(=O)NC1c1ccc(OC)cc1 (stereo not given)
inactive: Potency [1] | Potency [2] | Potency [3] | outcome [4] inactive; activator; fitted 0.12 uM [at 12.7 µM] | Potency [5]

CC(C)c1ccc(NS(=O)(=O)c2cn(C)c(=O)n(C)c2=O)cc1
inactive: Potency [1] | Potency [2] | Potency [3] | Potency [5]
active: Potency [4] 6.01 µM

NS(=O)(=O)c1ccc(NC2=CC(=O)C(=O)c3ccccc32)cc1
active: Potency [1] 26.9 µM | Potency [4] 84.9 µM
inactive: Potency [2] | Potency [3] | Potency [5]

CC1=C(C(=O)OC2CCCC2)C(c2c(Cl)cccc2Cl)CC(=O)N1 (stereo not given)
inactive: Potency [1] | Potency [2] | Potency [3] | Potency [4] | Potency [5]

Cc1ccc(-c2cc3ccccc3nc2N2CCOCC2)cc1
inactive: Potency [1] | Potency [2] | Potency [3] | Potency [4] | Potency [5]

N#C/C(=C\c1ccc(O)c([N+](=O)[O-])c1)c1nc2ccccc2s1
active: Potency [1] 33.8 µM
inactive: Potency [2] | Potency [3] | Potency [4] | Potency [5]

O=C(O)c1ccc(C=C(c2nc3ccccc3s2)c2nc3ccccc3s2)cc1
active: Potency [1] 42.6 µM
inactive: Potency [2] | Potency [3] | Potency [4] | Potency [5]

Cc1ccc(C(NC(=O)C(C)C)c2cc([N+](=O)[O-])c3cccnc3c2O)cc1 (stereo not given)
inactive: Potency [2] | activation [3] 0.958% [at 17.1 µM, percent relative to cAMP agonist control] | Potency [4] | activity change, negative = inhibition [5] -17.2% [at 30.8 µM]
active: Potency [1] 35.5 µM

Cn1c(=O)c2nc(SCC(=O)Nc3ccc(Cl)c(Cl)c3)n(C)c2n(C)c1=O
inactive: Potency [1] | Potency [2] | Potency [3] | outcome [4] inactive [at 12.7 µM] | Potency [5]

CCn1c(C(=O)N2CCCC(C(=O)N3CCN(c4cc(C)ccc4C)CC3)C2)cc2sccc21 (stereo not given)
inactive: Potency [1] | Potency [2] | Potency [3] | outcome [4] inactive [at 12.7 µM] | Potency [5]

Cc1c(Cl)ccc2c(C(=O)O)cc(-c3ccccc3)nc12
inactive: Potency [1] | Potency [2] | activation [3] 9.62% [at 17.1 µM, percent relative to cAMP agonist control] | Potency [4] | activity change, negative = inhibition [5] 5.51% [at 30.8 µM]

Cc1cccc(C(=O)Nc2cccc(C(=O)N/N=C/c3cccc(C)n3)c2)c1
inactive: Potency [1] | Potency [2] | Potency [3] | Potency [4] | Potency [5]

CN(C)C(=O)CCc1ccc2c3c([nH]c2c1)[C@]1(C)[C@@H](C(=O)N2CCCCC2)C[C@H](CC(=O)NCCc2ccccn2)C(=O)N1CC3
inactive: Potency [1] | Potency [2] | activation [3] -3.15% [at 17.1 µM, percent relative to cAMP agonist control] | Potency [4] | activity change, negative = inhibition [5] -16% [at 30.8 µM]

Clc1ccc(NCc2nc3ccccc3n2CCOc2ccccc2)cc1
inactive: Potency [1] | Potency [2] | Potency [3] | outcome [4] inactive [at 12.7 µM] | Potency [5]
